KB-3-1 cytotox – qHTS assay for MDR1-selective chemotherapeutics: Primary screen using the parental adenocarcinoma cell KB-3-1. KB-3-1 viability, CellTiter-Glo ATP luminescence, 72 h. Potency, µM (top dose mostly 46.1 µM), most hits filed as cytotoxic. 1.4% of 400,000 active. AID 1347075, 2019; further: nearly all actives have a fitted effect of over 60% in size
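Luminescent ATP read-out (CellTiter-Glo) measures survival of drug-naive KB-3-1 cells after 72 h compound exposure at 37 °C. Titration series was screened from lowest to highest concentration, with DMSO vehicle plates as background controls.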
HT1080 IDH1KD tx – qHTS for induction of synthetic lethality in tumor cells producing 2HG: qHTS for the HT-1080-IDH1KD cell line. HT-1080 IDH1 knockdown viability, ATP luminescence, 48 h. Potency, µM (series often up to 46.1 µM), inactives show at the highest dose activity, negative = toxicity, hits mostly cytotoxic. 2% of 360,000 active;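 further: 0% = DMSO wells and -100% = cell-free medium wells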
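% activity derives from luminescence (CellTiter-Glo), normalised to DMSO and no-cell wells. HT-1080-IDH1KD cells, 750/well, had 48 h compound exposure at 37 °C.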
KB-V1 MDR tox – qHTS assay for MDR1-selective chemotherapeutics: Primary screen using the drug-selected MDR subline cells KB-V1; KB-V1 MDR cells viability, CellTiter-Glo, 72 h; Potency, µM (top dose mostly 46.1 µM), hits mostly cytotoxic; 3.4% of 400,000 active; AID 1347076, 2019; further: nearly all actives have a fitted effect of over 60% in size
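qHTS viability screen in drug-selected KB-V1 MDR cells: 72 h compound treatment at 37 degrees C, ATP luminescence end point.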
DT40 TDP1 no CPT – qHTS for Inhibitors of human tyrosyl-DNA phosphodiesterase 1 (TDP1): qHTS in cells in absence of CPT; DT40 Tdp1-/- hTDP1 cells, no CPT, ATP luminescence, 48 h; Potency, µM (doses to about 46.2 µM), inactives show top-dose activity change, negative = growth inhibition, actives largely listed as inhibitors; 15% of 420,000 active; AID 686978, 2013; further: nearly all actives have a fitted effect of over 55% in size
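Stably hTDP1-transfected Tdp1-null chicken DT40 cells were treated with library compounds minus camptothecin and grown for at least 48 hr at 37 °C, after which cellular ATP was quantified by luminescence.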
HT1080-NT tox – qHTS for induction of synthetic lethality in tumor cells producing 2HG: qHTS for the HT-1080-NT fibrosarcoma cell line; HT-1080-NT fibrosarcoma viability, CellTiter-Glo ATP luminescence, 48 h; Potency, µM (series often up to 46.1 µM), inactives show top-dose activity, negative = less viability, most hits filed as cytotoxic; 1.6% of 360,000 active;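 further: NT is the 2HG producing partner of a matched IDH1 knockdown line; 0% = DMSO-treated cells and -100% = media-only wells without cells; nearly all actives have a fitted effect of over 55% in size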
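HT-1080-NT; 750 cells/well; 5% FBS RPMI; 48 h compound, 37 degrees C; CellTiter-Glo luminescence; curve fitting and curve-class assignment.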
TDP1 cell CPT – qHTS for Inhibitors of human tyrosyl-DNA phosphodiesterase 1 (TDP1): qHTS in cells in presence of CPT. chicken DT40 Tdp1-/-;hTDP1 cells + 20 nM CPT, ATP luminescence, 48 h. Potency, µM (series often up to 46.2 µM), inactives show at the top dose activity change, negative = growth inhibition, usual class: inhibitors. 12% of 420,000 active. AID 686979, 2013; further: nearly all actives have a fitted effect of over 55% in size
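Cell growth measured by CellTiter-Glo luminescence after a minimum 48 h, 37 C compound exposure with 20 nM CPT in Tdp1-knockout DT40 cells stably expressing hTDP1, seeded 400/well; qHTS titration format.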
The depositor's hits bear a star; i = inactive; ? = inconclusive; . = no result shown. The list is not random: actives were taken first. Their share in the collection is about 19%. The call rests on the fitted dose curve; in most records, active means well fitted curve in the direction sought with a large enough effect; inconclusive means small, poorly fitted or top-dose-only effect, or another doubt; inactive means no such curve, though single readings can be large; an effect the other way counts as inactive or inconclusive. Unless noted, on the % scale 0 is the no-effect control and ±100 the full control effect; potency means the concentration at half of the fitted maximal effect.

SMILES	KB-3-1 cytotox	HT1080 IDH1KD tx	KB-V1 MDR tox	DT40 TDP1 no CPT	HT1080-NT tox	TDP1 cell CPT
COc1ccc(CNc2ncncc2-c2ccoc2)c(OC)c1	.	.	.	?	.	23.1µM*
CC(Sc1ccc(S(=O)(=O)N2CCCCC2)cn1)C(N)=O (stereo not drawn)	i	9.3%	i	-14.6%	1.8%	-18.4%
Cc1cc(C)cc(N(CC(=O)NC2CCC(C)CC2)S(=O)(=O)c2c(C)noc2C)c1 (stereo not drawn)	i	-1.0%	i	?	0.0%	20.6µM*
Cc1sc2ncn(CC(=O)NCCCN3CC(C)CC(C)C3)c(=O)c2c1S(=O)(=O)N1CC(C)CC(C)C1 (stereo not drawn)	i	-4.0%	?	?	-11.3%	18.4µM*
CCOC(=O)[C@H](CCc1ccccc1)N[C@H]1CCCN2CCC[C@@H](C(=O)O)N2C1=O	.	.	.	-13.5%	.	-24.5%
CCN(CC)C(=O)c1c(NC(=O)c2cccc(C)c2)sc2c1CCC(C)C2 (stereo not drawn)	i	.	?	16.4µM*	.	23.1µM*
COc1ccc(-c2noc(C3CCCN(S(=O)(=O)c4cccc(Cl)c4C)C3)n2)cc1OC (stereo not drawn)	i	11.3%	18.4µM*	?	3.6%	?
CCC(Oc1ccccc1)C(=O)Nc1nnc(S(=O)(=O)N2CCCC2)s1 (stereo not drawn)	i	-9.6%	i	-11.5%	0.6%	-5.0%
COc1cc(SC)ccc1C(=O)Nc1nc2ccccc2[nH]1	2.91µM*	1.46µM*	?	2.06µM*	1.64µM*	3.66µM*
Cn1nnnc1SCCNCc1ccc(OCc2ccccc2Cl)cc1	23.1µM*	.	?	?	.	?
COc1ccc(C(=O)NCCn2cc(SCC(=O)Nc3ccc4c(c3)OCCO4)c3ccccc32)cc1	?	.	i	20.6µM*	.	?
CCOc1cc2[nH]c(=O)n(CCCN3CCN(c4ccc(OC)cc4)CC3)c(=O)c2cc1OCC	i	1.3%	i	?	-1.1%	?
CC(C)NS(=O)(=O)c1ccc(NCCCn2ccnc2)c([N+](=O)[O-])c1	i	?	i	-7.8%	?	11.0%
CC(C)OC(=O)C(C#N)c1nc2ccccc2nc1N1CCCC1 (stereo not drawn)	i	-7.3%	i	?	-9.9%	-20.8%
C(=C1c2ccccc2-c2ccccc21)c1ccncc1	?	-26.2%	?	23.1µM*	-5.0%	?
Cc1ccccc1N1CN(Cc2ccco2)CNC1=S	i	22.5%	?	-16.2%	20.7%	9.1%
COc1ccc(CCNC(=O)c2cc([C@@H](NC(=O)OC(C)(C)C)C(C)C)sc2N)cc1OC	i	-1.0%	?	18.4µM*	-3.1%	16.4µM*
Cc1ccc2c(CN(C)Cc3ccccc3)cc(=O)oc2c1	i	-21.6%	i	?	?	18.4µM*
COC(=O)CN1C(=O)COc2ccc(S(=O)(=O)N3CCCCCC3)cc21	i	5.8%	i	1.5%	-0.8%	-4.4%
CC(=O)C1=C(C)NC(SCc2cccc([N+](=O)[O-])c2)=C(C#N)C1c1ccco1 (stereo not drawn)	i	-9.0%	10.3µM*	?	0.4%	?
CCc1nc2ccccc2nc1N1CCN(S(=O)(=O)c2ccccc2)CC1	i	2.9%	?	16.4µM*	-5.7%	?
CN(Cc1cnn(Cc2ccccc2)c1)C(=O)c1cccc(S(=O)(=O)N2CCOCC2)c1	14.6µM*	?	i	5.8µM*	?	7.31µM*
Cc1cc(C)c(OCC(=O)OC(C)C(=O)NCc2ccccc2)c(C)c1 (stereo not drawn)	i	3.8%	i	4.5%	5.2%	-3.8%
Cn1cccc1Cc1nnc(SCC(=O)Nc2ccc(F)cc2)n1-c1ccc(F)cc1	i	1.3%	i	?	6.5%	?
CC(/C=C/c1ccccc1F)=N\NC(=O)c1cccc(F)c1	?	?	20.6µM*	18.4µM*	-19.3%	?
SMILES	KB-3-1 cytotox	HT1080 IDH1KD tx	KB-V1 MDR tox	DT40 TDP1 no CPT	HT1080-NT tox	TDP1 cell CPT
Cc1ccc2nc(-c3ccsc3)c(Nc3ccc(C(C)C)cc3)n2c1	i	.	?	-9.0%	.	-18.9%
Cc1ccc(-c2nnc(Nc3cccc(Br)c3)c3ccccc23)cc1S(=O)(=O)N1CCN(C)CC1	i	.	i	18.4µM*	.	13µM*
CCOC(=O)c1c(NC(=O)c2cc(=O)c3cc(C)cc(C)c3o2)sc(C)c1C	i	.	i	-3.3%	.	-12.9%
Cc1cc(N2CCN(c3ccccc3)CC2)nc(NCc2ccccc2)n1	i	5.8%	i	16.4µM*	11.8%	20.6µM*
O=C(CN(C(=O)c1csnn1)c1ccccc1F)NC1CCCCC1	i	1.1%	i	-14.1%	10.7%	-12.2%
COc1ccc(CNC(=O)C2=C(C)C(=O)OC23CCCCC3)cc1OC	i	.	i	?	.	-15.2%
Cc1ccc2[nH]c(=O)c(CN(C(=O)c3cccc(Cl)c3)C(C)(C)C)cc2c1	i	.	i	?	.	-26.8%
CC(=O)Nc1cccc(-c2ccnc3c2CC(C)(C(=O)Nc2cccnc2)O3)c1 (stereo not drawn)	i	16.3%	i	-29.3%	?	-28.4%
COc1ccc(N2CCN(C(=O)c3nc(SC)ncc3Cl)CC2)cc1	i	.	i	?	.	-23.9%
CC(=O)Nc1cccc(NC(=O)c2cccc(OCc3ccccc3)c2)c1	i	-14.4%	i	18.4µM*	-17.1%	20.6µM*
CC12CCC(/C(=C/NNc3ccc([N+](=O)[O-])cc3[N+](=O)[O-])C1=O)C2(C)C (stereo not drawn)	i	-25.2%	i	18.4µM*	-15.0%	18.4µM*
O=c1ccc2cc(S(=O)(=O)Nc3ccc(F)c(Cl)c3)ccc2[nH]1	i	.	i	-26.4%	.	-1.6%
COc1ccc(NC(=O)C2CCC(N3C(=O)C4CCCCC4C3=O)CC2)cc1 (stereo not drawn)	i	-10.2%	?	-27.8%	-1.1%	10.2%

High-throughput results deposited in PubChem BioAssay by National Center for Advancing Translational Sciences (NCATS).
